We go through 91 compounds from PubChem BioAssay AID1952 (The Scripps Research Institute Molecular Screening Center, 2009).

The structures appear in SMILES notation. Hit rate of the full screen: of about 2,400 compounds, about 1,200 (50%) were called active. So high a share suggests a set chosen from earlier hits. The list is a sample of the results. A number with no mark means an inactive call. No stated cut-off is given here; in the data, active means inhibition above about 24%; inactive means the rest.

This test deals with Neuropeptides B/W receptor type 1 (Homo sapiens) (UniProt P48145). In words: GPR7 receptor antagonists, confirmation, cell-based, fluorescence, single concentration (AID 1952).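 Further: stimulated with the GPR7 agonist NPW; 0% = agonist plus vehicle and 100% = vehicle alone without agonist.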 Particulars: GPR7-expressing cells, calcium fluorescence antagonist mode; at 4.4 µM; stronger effect = higher value.
Neuropeptides B/W receptor type 1 (Homo sapiens), sequence (P48145 whole entry, looked up): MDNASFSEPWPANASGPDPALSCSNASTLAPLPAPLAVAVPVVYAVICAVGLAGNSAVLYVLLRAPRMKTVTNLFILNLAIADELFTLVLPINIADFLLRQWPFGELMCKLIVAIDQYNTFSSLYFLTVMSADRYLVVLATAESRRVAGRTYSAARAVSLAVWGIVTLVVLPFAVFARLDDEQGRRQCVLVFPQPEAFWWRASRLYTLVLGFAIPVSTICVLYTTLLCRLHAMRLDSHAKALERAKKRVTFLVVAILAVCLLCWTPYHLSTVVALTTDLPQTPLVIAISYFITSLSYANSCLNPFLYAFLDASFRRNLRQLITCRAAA
Broadly, the inhibition is the drop in the measured response relative to a control, in per cent. Take `COc1ccc([N+](=O)[O-])cc1N(CC(O)CN(CC(C)C)CC(C)C)S(=O)(=O)c1ccc(C)cc1` (stereo unspecified): the inhibition is 31.9% (active). Turning to `S=C(NCCc1ccccc1)Nc1ccccc1`, the inhibition is 1.82%.

`CC(C)(C)CC(C)(C)NCC(O)COCCOc1ccc(Br)cc1` (stereo unspecified): the inhibition was 47.2% (active).

For the compound `C=CCNC(=O)COC(=O)c1ccccc1C(=O)N(C)C1CCCCC1`, the inhibition was -3.62%.

Turning to `COc1cccc(CNCCc2c[nH]c3ccccc23)c1OCc1ccccc1F`, the inhibition is 61.5% (active). For `O=C(NCCNc1ccc([N+](=O)[O-])cc1Cl)c1ccccc1F` the value was 18.8%; for `N#CC1=C(SCc2ccc(C#N)cc2)N=C(N)C(c2nc(-c3ccccc3)cs2)C12CCCCC2` (stereo unspecified), 44.2% (active); for `Cc1ccc(S(=O)(=O)n2cnc3ccccc32)c(C)c1`, -4.27%. Take `CCOc1ccc(C(=O)NC(=S)Nc2ccc(N3CCOCC3)c(Cl)c2)cc1[N+](=O)[O-]`: the inhibition was -6.59%. For `CC1(C)CC(CNCCC(c2ccc(F)cc2)c2ccco2)CCO1` (stereo unspecified) the value was 12.5%; for `CN(C)CCCN(C(=O)c1ccc(S(=O)(=O)N2CCCc3ccccc32)cc1)c1nc2ccc(F)cc2s1`, 73% (active).

With `O=S(=O)(c1ccc(OCC(O)CN2CCN(c3ccccc3Cl)CC2)cc1)N1CCOCC1` (stereo unspecified), the inhibition was 11.4%. To `C=CCC1(CC=C)CCCN1C(=O)c1cc(COc2ccc(-n3cncn3)cc2)on1` belongs 29.2% (active); to `CCn1c2ccc(F)cc2c2nnc(SCCN3CCOCC3)nc21`, -14.4%; to `O=C(Nc1ccccc1F)c1ccc2c(c1)OCO2`, -16.6%.

As for `O=C(CSc1nnc(-c2ccco2)o1)NCC(=O)c1ccccc1`, the inhibition is -14.8%. To `CCC(C)c1ccccc1NC(=O)CN(C)CC(=O)Nc1ccccc1SC` (stereo unspecified) belongs 19.5%; to `CCc1ccc(OCC2c3cc(OC)c(OC)cc3CCN2C(C)=O)cc1` (stereo unspecified), 30% (active); to `CCc1ccc2nc(N(CCCN(C)C)C(=O)c3ccc4c(c3)OCCO4)sc2c1`, 40% (active). For `O=C(Cc1ccc(Cl)cc1)NC(=S)Nc1ccccc1O` the value was 84.5% (active). Turning to `Cc1cc(OCc2ccc(C(=O)Nc3ccc(C(=O)O)cc3)o2)ccc1Cl`, the inhibition is 44.9% (active). To `CCOc1ncccc1C(=O)NCCc1ccc(OC)cc1` belongs 15%; to `O=C(Nc1ccc2c(c1)OCO2)C1CC(c2c(F)cccc2Cl)=NO1` (stereo unspecified), 8.85%; to `COc1ccc(C2Nc3ccccc3C(=O)N2Cc2ccccc2)cc1Cn1nnc2ccccc21` (stereo unspecified), 31.7% (active). To `Cc1ccc2[nH]cc(CCNC(=O)c3ccc([N+](=O)[O-])cc3)c2c1` belongs 40.7% (active). For `Nc1nnc(SCC(=O)Nc2ccc3nc(SCC(=O)Nc4ccccc4)sc3c2)s1` the value was 59.8% (active). For `CCc1ccc(NC(=O)c2ccc(Cn3cc([N+](=O)[O-])cn3)cc2)cc1`, the inhibition is 29.5% (active).

In the case of `O=C(NCCCN1CCOCC1)c1ccc2c(c1)N(Cc1cccc(F)c1)C(=O)c1ccccc1S2`, the inhibition is 24.3% (active).

For the compound `Cc1ccc(CNC(=O)C2CCN(S(=O)(=O)c3ccc4nc5c(c(C(=O)O)c4c3)CC(C)CC5)CC2)cc1` (stereo unspecified), the inhibition was 16.8%. For `O=C(NC(=O)c1ccccc1)Nc1ccccc1O` the value was 12.2%; for `Cc1ccc(O)c(NC(=S)NC(=O)COc2ccc(Br)cc2)c1`, 88.8% (active); for `c1ccc(C2CNCc3c2ccc2ccccc32)cc1` (stereo unspecified), 89.5% (active). For `CCc1c(C)nc2c(-c3ccccc3)c(C)nn2c1Nc1ccc(NC(C)=O)cc1` the value was 4.93%; for `COc1ccc(OC)c(C(c2nnnn2C(C)(C)C)N2CCc3ccccc3C2)c1` (stereo unspecified), 5.35%; for `COc1ccc(C(=O)CSc2nnc(COc3ccccc3)n2Cc2ccco2)cc1`, 19%.

As to `CCC(C(=O)Nc1ccc(C(C)C)cc1)c1ccccc1` (stereo unspecified), the inhibition is 94.1% (active).

`O=C(CCCN1CCc2[nH]c3ccc(F)cc3c2C1)c1ccc(F)cc1`: the inhibition is 18.6%. For `CCN(CC)CCOCCOc1ccc(Cl)c2ccccc12` the value was 20.8%; for `COc1ccc(CS(=O)/C(Cl)=C(/Cl)C(=O)Nc2ccc(OC)nc2)cc1` (stereo unspecified), 63.6% (active); for `Oc1cccc(/C=N/Nc2ccc(Cl)nn2)c1O`, 4.11%. To `CN(C)CCCN(C(=O)c1ccc(S(=O)(=O)N2CCCCCC2)cc1)c1nc2ccc(Br)cc2s1` belongs 70.5% (active).

Take `COc1ccccc1N1CCN(c2ncnc3sc(C)c(-c4ccccc4)c23)CC1`: the inhibition is 37.2% (active). For `Cc1ccccc1Nc1nnc(SCC(=O)c2cc3ccccc3o2)s1` the value was 3.71%; for `Cc1cccc(CS(=O)(=O)c2ncc(Cl)c(C(=O)Nc3ccc(F)cc3)n2)c1`, 51.2% (active); for `Fc1ccc(-c2ccc(-c3nn4c(-c5ccco5)nnc4s3)o2)cc1`, 8.54%. For `CCOc1ccc(Cn2nnc(C(=O)NCc3ccccc3)c2N)cc1`, the inhibition is 52.4% (active). To `CC(C(=O)N1CCN(c2ccccc2F)CC1)c1ccc([N+](=O)[O-])cc1` (stereo unspecified) belongs 42.2% (active); to `O=C(CSCc1ccc([N+](=O)[O-])cc1)NCCSCc1ccccc1`, 35.4% (active).

On to `O=C(CC(=O)Nc1ccc(Cl)c(Cl)c1)N/N=C/c1ccc(O)cc1`, for which the inhibition was 10.9%. Regarding `COc1cc(OC)c(-n2cc(-c3ccc(Cl)cc3)[nH]c2=O)cc1Cl`, the inhibition is 60.4% (active). To `Cc1cccc(NC(=O)c2cccc(C(=O)Nc3cccc(C)c3C)n2)c1C` belongs 37.8% (active). For `Cc1ccc2nc(C)c3c(c2c1)N(c1ccccc1)CC3` the value was 37.9% (active); for `O=C(NCCCN1CCN(c2ccc(F)cc2)CC1)Nc1ccc([N+](=O)[O-])cc1`, 41.9% (active).

As for `CS(=O)(=O)N(CC(O)Cn1c2ccccc2c2ccccc21)c1cccc2ccccc12` (stereo unspecified), the inhibition was 45% (active). For `Cc1cc(Cl)ccc1OCCCC(=O)Nc1cccc(-n2cnnn2)c1` the value was 27.4% (active); for `Cc1c(CCO)c(=O)n(-c2ccccc2)n1S(=O)(=O)c1ccc(F)cc1`, -9.84%. To `Cc1cc(OC(C)C(=O)NC2CC(C)(C)NC(C)(C)C2)c2c(C)cc(=O)oc2c1` (stereo unspecified) belongs -2.7%. To `COCCCNC(=S)N1CCN(c2nc(-c3cccc(OC)c3)cs2)CC1` belongs 19%; to `CC1CN(C(=O)CCC(=O)NCCCN2CCC(Cc3ccccc3)CC2)c2cc(Cl)ccc2O1` (stereo unspecified), 49.4% (active); to `Cc1ccccc1CN1C(=O)c2ccccc2Sc2ccc(C(=O)NCCCN3CCOCC3)cc21`, 42.4% (active).

Take `CN(C)S(=O)(=O)N1CCC(Oc2cccc(C(=O)NCCCC3CCCC3)c2)CC1`: the inhibition was 40.1% (active). Turning to `Cn1c(=O)c([N+](=O)[O-])c(Oc2ccccc2)c2ccccc21`, the inhibition is 17.2%. For `COc1ccc(NS(=O)(=O)c2ccc(NC(=S)NC(=O)CC(C)C)cc2)cc1` the value was 35.8% (active); for `CC(=O)N1CCCc2cc(S(=O)(=O)N3CCCC(C(=O)N4CCN(c5cccc(Cl)c5)CC4)C3)ccc21` (stereo unspecified), 69.6% (active). For `Cc1ccccc1CN1C[C@@H]2C[C@@H](c3cn(C)nc3-c3ccccc3)N3CCC[C@@]23C1=O` the value was 21.9%; for `O=C(COc1ccc(S(=O)(=O)Nc2cccc(C(F)(F)F)c2)cc1)N1CCOCC1`, 19.6%.

In the case of `CN(c1cccc(NC(=O)Nc2ccc(Cl)cc2)c1)S(C)(=O)=O`, the inhibition was 31% (active).

As to `N=c1n(CCc2ccccc2)c2ccccc2n1Cc1ccccc1F`, the inhibition was 36.4% (active). To `O=C(CCc1ccccc1)Nc1ccc(NC(=O)C2CC2)nc1` belongs 17.6%; to `CCN1CCN(c2c(Cl)cccc2NC(=O)c2ccc(Br)o2)CC1`, 21%; to `CCc1ccc(N(C(=O)c2csnn2)C(C(=O)NC2CCCCC2)c2ccncc2)cc1` (stereo unspecified), 34.2% (active). To `O=[N+]([O-])/C=C/c1ccc2c(ccn2Cc2ccccc2)c1` belongs 92.4% (active). To `COc1ccccc1Oc1ccc(S(=O)(=O)Nc2cccnc2)cc1` belongs 16.8%; to `CCCOc1ccccc1C1CC(=O)Nc2cc3c(cc21)OCO3` (stereo unspecified), 24.6% (active); to `COc1ccc(NC(=O)C2CCC(CNS(=O)(=O)c3csc(C(N)=O)c3)CC2)cc1OC` (stereo unspecified), -15.3%.

For `C=CCSc1nsc(NC(=O)Nc2cccc(C(C)=O)c2)n1`, the inhibition is 47.2% (active). For `Cc1ccccc1NC(=S)NC(=O)Cc1ccc(Cl)cc1` the value was 70.5% (active); for `O=C(Nc1nc(-c2ccc3c(c2)OCO3)cs1)c1ccncc1`, 55.1% (active); for `O=C(Nc1ccc2ccccc2c1)Nc1ccc2snnc2c1`, 55.7% (active).

Consider `O=C(CN1C(=O)/C(=C/c2ccccc2F)Sc2ccccc21)NCc1cccnc1`, for which the inhibition is -18%. For `Clc1ccc(-c2cc(C3CCNCC3)[nH]n2)c(Cl)c1` the value was 34.3% (active); for `O=C(COc1ccccc1)NCc1ccc2c(c1)OCO2`, 14.3%; for `Cc1ccc(NC2=C(Cl)C(=O)OC2OC(=O)c2ccccc2C)cc1` (stereo unspecified), 4.37%. `COc1ccccc1CNC(=O)COc1ccc(C)nc1[N+](=O)[O-]`: the inhibition is 2.95%. On to `COc1ccccc1N(C(=O)Cn1nnc2ccccc21)C(C(=O)NCc1ccco1)c1ccc(C)o1` (stereo unspecified), for which the inhibition was 22.8%. To `Cc1ccc(C(=O)C[n+]2cc(-c3ccccc3)n3c2CCCCC3)cc1` belongs 27.9% (active); to `COc1cc(NC(=O)CN2C(=O)NC(C)(c3ccc(OC(F)F)cc3)C2=O)cc(OC)c1OC` (stereo unspecified), 23.2%. For `COc1ccc(C(CCNCc2ccccc2F)c2ccc(F)cc2)cc1` (stereo unspecified) the value was 47.2% (active); for `Cc1ccc(NC(=S)N(CCCN2CCC(C)CC2)Cc2ccco2)cc1`, 0.61%. To `CCN(CC)Cc1c(C(=O)OC)nnn1-c1nonc1N` belongs -1.39%; to `COCCN(Cc1cc2cc3c(cc2nc1Cl)OCO3)C(=O)c1cccc(C)c1`, -7.71%.
